# Screening results from PubChem.
# USP30 inh: human USP30 deubiquitinase inhibition; purified USP30, Ub-rhodamine cleavage fluorescence; AID 1645860; actives 5.3% (n = 47,000); Q70CQ3; inhibition, % at 25 µM
# USP17 inh: blocks human USP17 ubiquitin-rhodamine cleavage; A8MUK1; purified USP17, Ub-rhodamine cleavage fluorescence, 3 h; inhibition, % at 50 µM; actives 6.5% (n = 47,000); AID 1645855
# USP28 block: inhibitors of human USP28 deubiquitinase; actives 3% (n = 47,000); purified USP28, Ub-rhodamine cleavage fluorescence, 30 min; inhibition, % at 25 µM; AID 1645857; Q96RU2
# A number is an active result; - = inactive; . = no result given. Most compounds without a hit are left out; they make up all but 11% or so of the library. No stated cut-off is given here; in the data, active means inhibition above about 30%; inactive means the rest.
SMILES,USP30 inh,USP17 inh,USP28 block
Cc1ccc2c(c1)N(Cc1nc(-c3ccc(F)cc3)no1)C(=O)CO2,-,-,51
COc1c2c(cc3cc(O)c4c(=O)cc(C)oc4c13)CCC2=O,-,60,-
COc1ccccc1Cc1nc(-c2nnn(-c3ccccc3)c2C)no1,-,-,-
Cc1nc2cc(N3CC(C(=O)Nc4cccc(C)c4C)CC3=O)ccc2o1 (centres undefined),33,-,-
Cc1ccc(OCC(=O)Nc2cccc(-c3nc4ncccc4o3)c2)c(C)c1,59,-,-
O=C(c1ccc2ccccc2c1)N1CCN(c2ncnc3c2nnn3Cc2ccccc2)CC1,-,-,-
Cc1ccc(NC(=O)Cn2cc(-c3nc(C4CC4)no3)ccc2=O)cc1C,-,-,-
COc1cc(NS(=O)(=O)c2ccc(NC(=O)COc3ccc(C)cc3Br)cc2)nc(OC)n1,45,-,-
O=C(NCCc1nc(-c2ccncc2)n[nH]1)c1cccc2cccnc12,.,-,.
CCN(CC)c1ccc(C(=O)CN2CCC(S(=O)(=O)c3ccc(-c4ccc(C#N)cc4)cc3)CC2)cc1,-,-,-
O=C(Nc1ccccc1)c1nnn(-c2ccccc2)n1,-,-,-
CCc1ccc(OCC(=O)Nc2cccc(-c3nc4ccccc4s3)c2)cc1,36,-,-
CC(=O)c1cccc(-n2c(=O)c3c4c(sc3n(CC(=O)c3ccc(F)cc3)c2=O)CN(C(C)=O)CC4)c1,.,-,.
Cc1ccc(Cl)cc1NC(=O)CSc1ncnc2c1oc1ccccc12,-,31,-
N#Cc1c2c(c(-c3ccccc3)n3c1nc1ccccc13)CCC2,-,43.1,-
Cc1ccccc1CNC(=O)CN1C(=O)C2CCCN2C(=O)c2cccc(C)c21 (centres undefined),37,-,-
O=C(CCc1nnc2n(Cc3ccc(Cl)cc3)c(=O)c3ccccc3n12)N1CCN(c2ccccc2)CC1,-,-,-
COc1ccccc1Nc1ncc(C(=O)Nc2ccc3c(c2)OCO3)c2ccccc12,-,-,-
Cc1ccc(C(C)C)c(OCC(=O)Nc2ccc(S(=O)(=O)Nc3cc(C)nc(C)n3)cc2)c1,-,-,-
COc1ccccc1N1CCN(C(=O)[C@H]2[C@@H]3C[C@@H]4[C@H]2C(=O)O[C@@H]4C3)CC1,-,-,-
Cc1cc(C)n(-c2ccc(C(=O)NCc3ccc(F)cc3F)cn2)n1,-,-,-
CCCCCn1c(CCNC(=O)c2ccco2)nc2ccccc21,-,-,-
COc1cccc(/C=C/c2nc(C#N)c(N3CCN(C(=O)c4cccs4)CC3)o2)c1,52,-,-
O=C(Nc1nc2c(s1)CN(C(=O)c1cnn(-c3ccccc3)n1)CC2)C1CCCO1 (centres undefined),-,-,-
CC(NCCc1ccc(Cl)cc1)c1nc2scc(-c3ccccc3)c2c(=O)[nH]1 (centres undefined),-,35,-
SMILES,USP30 inh,USP17 inh,USP28 block
COc1ccc(-c2cc(N3CCC(NC(=O)c4ccccc4)C3)n[nH]2)cc1 (centres undefined),-,56,-
CCc1cc(C)n2nc(C(C)(C)C)c(Br)c2n1,-,-,-
COc1ccc(-c2cc(NC=O)c3ncc(-c4cnn(C)c4)n3c2)cn1,-,-,-
COc1ccc(NC(=O)c2ccco2)cc1NC(=O)COc1ccc(Cl)cc1Cl,-,-,-
Cc1c(C(=O)NC2CCCC2)oc2ccc3c(c12)C(O)CC1(CCCCC1)O3 (centres undefined),-,-,-
CCN1C(=O)Cc2cc(NS(=O)(=O)c3cc(C)ccc3OC)ccc21,-,47,-
COc1cc(NC(=O)c2ccccc2)c(OC)cc1NC(=O)CCC(=O)N(c1ccccc1)c1ccccc1,58,62,-
CC(C)(C)c1ccccc1NC(=O)c1ccc2c(c1)SC1=NS(=O)(=O)CCN12,-,-,31
N#C/C(=C\c1ccc(OCc2cccc(C(=O)O)c2)cc1)c1ccc(F)cc1,-,69,-
CCOc1ccc(N2CC(C(=O)N(Cc3ccccc3)c3nc4c(C)cccc4s3)CC2=O)cc1 (centres undefined),-,-,-
COc1ccc(CNC(=O)C2c3ccccc3CCN2C(C)=O)cc1OC (centres undefined),-,-,-
COc1ccccc1CNC(=O)c1snc(-c2ccccn2)c1N,-,-,-
COc1ccc(C(=O)N(Cc2ccco2)Cc2cccs2)cn1,-,-,-
Cc1ccc(NC(=O)c2ccn(COc3ccc(F)cc3)n2)nc1,-,60,-
Fc1ccc(CNc2nn3c(-c4cccnc4)cnc3s2)cc1,-,-,-
COc1ccc(C(CNC(=O)c2cc(=O)[nH]c3ccccc23)N2CCCC2)cc1 (centres undefined),-,-,-
CCOc1ccc(N2Cc3ccc(OC)c(OC)c3C2=O)cc1,-,38,-
CCC1(c2ccc(F)cc2)NC(=O)N(CC(=O)N(C)c2ccccc2)C1=O (centres undefined),-,-,-
Cc1ccc(NC(=O)C(C)Nc2nc(Nc3ccccc3)nc(Nc3ccccc3)n2)cc1 (centres undefined),45,-,-
Cc1cccc(N2CCN(Cc3cc(=O)n4ccsc4n3)CC2)c1C,-,-,-
Cc1ccc(C2c3[nH]c4ccccc4c3C[C@@H]3C(=O)N(c4ccc5c(c4)OCCO5)C(=O)N23)cc1 (some centres undefined),-,-,-
Cc1cc(NC(=O)c2ccc(C(=O)Nc3cc(C)on3)s2)no1,-,-,-
Cc1nc(SCC(=O)c2ccc(F)cc2)c2oc3ccccc3c2n1,-,-,-
COc1cccc(CNC(=O)c2nc3c(s2)CCN(C(=O)c2cc(C)on2)CC3)c1,-,-,-
Cc1nc2c(c3c1[nH]c1ccccc13)C(=O)CC(C)(C)C2,-,-,-
SMILES,USP30 inh,USP17 inh,USP28 block
N#Cc1cccc(NC(=O)N2CCc3nc4ccccc4n3CC2)c1,33,-,-
NC(=O)C1CCN(C(=O)c2ccc3c(=O)n(CCc4ccccc4)c(=O)[nH]c3c2)CC1,-,-,-
COc1ccc(OC)c(CCNC(=O)CCC2=NS(=O)(=O)c3ccc(C(F)(F)F)cc3N2)c1,33,77,-
CCN1CCN(C(=O)c2cnn(-c3cc(-c4nc(C)no4)ccn3)c2C)CC1,-,-,-
COc1ccccc1N1CCN(S(=O)(=O)c2cc3c(cc2C)NC(=O)CO3)CC1,-,-,-
c1ccc(-c2cc3nc(NCc4ccncc4)ccn3n2)cc1,-,-,-
CCN1CCN(c2ccc(-c3nc(-c4ccccc4)no3)nn2)CC1,-,-,-
O=C(Cc1nc(-c2ccccc2)n[nH]1)Nc1ccc(F)cc1F,-,-,-
CCOc1ccc(NC(=O)Cn2c(=O)n(Cc3ccncc3)c(=O)c3ncccc32)cc1,-,-,-
COc1cccc(-c2nc(CC(=O)NCCc3c[nH]c4ccc(OC)cc34)cs2)c1,-,-,-
COc1ccc(C2c3c(C)nn(-c4ccccc4)c3N=C(c3ccccc3F)N2C2CC2)cc1 (centres undefined),-,-,-
O=C1N(c2cccnc2)C(=O)C2(Cc3ccccc3)CCN(S(=O)(=O)C3CC3)CCN12 (centres undefined),-,-,-
Cc1cccnc1NC(=O)c1noc2c1CCc1sccc1-2,-,-,-
CCOc1ccc(S(=O)(=O)Nc2ccc3c(c2)CC(=O)N3CC)cc1,-,-,-
CC(=O)N(Cc1ccccc1)c1nc2nc(C)c(Cc3ccccc3)c(=O)n2[nH]1,-,-,-
CC(C)CC(=O)Nc1ccc(-n2cnc(C(=O)N3CCCC3)c2)nc1,-,-,-
